Assay [1] in a line: Caspase-3/7 induction in HepG2 cells by small molecules, qHTS assay (AID 1346978). Further: nearly all actives have a fitted effect of over 15% in size. Further: potency means the concentration at half of the fitted maximal effect. In a few lines: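 Caspase-3/7 induction was measured by Caspase-Glo 3/7 luminescence (30 min, room temperature) after a 17 hr compound exposure of wild-type HepG2 cells seeded at 2,000 per well and pre-incubated 5 hr.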
(qHTS replaces the single test concentration by a dilution series.)

A short description of assay [2]: Caspase-3/7 induction in CHO-K1 cells by small molecules, qHTS cell viability counter screen (AID 1346979). Further: nearly all actives have a fitted effect of over 35% in size. Further: potency means the concentration at half of the fitted maximal effect. In a few lines:
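Seeding: 1,500 CHO-K1 cells/well. Rest: 5hr, 37C. Treatment: compounds in DMSO, 16hr. Read: CellTiter-Fluor, 1hr, fluorescence.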

A short description of assay [3]: Caspase-3/7 induction in CHO-K1 cells by small molecules, qHTS assay (AID 1346980). Further: nearly all actives have a fitted effect of over 15% in size. The essentials:
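Luminescent Caspase-Glo 3/7 read (30min, room temperature) quantified apoptosis induction. Cells were wild-type CHO-K1, treated with compound for 17hr at 37 C and 5% CO2.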

The nature of assay [4]: Caspase-3/7 induction in HepG2 cells by small molecules, qHTS cell viability counter screen (AID 1346981). Further: series mostly up to about 92 µM; nearly all actives have a fitted effect of over 30% in size. The essentials: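 CellTiter-Fluor fluorescence measured viability in the same wells used for Caspase-Glo 3/7. HepG2 (wild type) at 2,000 cells/well were pre-incubated 5 hr, dosed, and given reagent at 16 hr, with 1 hr further at 37C.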
For assay [5], the target named is Nuclear receptor subfamily 1 group I member 2 (Homo sapiens) (UniProt O75469). The experiment in a line: Human pregnane X receptor (PXR) small molecule agonists, qHTS assay (AID 1346982). Further: nearly all actives have a fitted effect of over 35% in size. Further: potency means the concentration at half of the fitted maximal effect. In a few lines:
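Agonist mode: luminescence from ONE-Glo after 24 h compound exposure at 37C in HepG2 cells carrying hPXR-responsive CYP3A4 luciferase, plated in charcoal-stripped serum medium 5 h beforehand.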

The target in assay [6] is Acetylcholinesterase (Homo sapiens) (UniProt P22303). The experiment in a line: Acetylcholinesterase (AChE) small molecule antagonists: colormetric cell-based qHTS assay (AID 1347395; calls by dose curve; further: nearly all actives have a fitted effect of over 30% in size; further: potency means the concentration at half of the fitted maximal effect). The essentials: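 Quantitative HTS in attached SH-SY5Y cells: 30 min compound exposure, then 90 min with acetylthiocholine and DTNB at 37 C; colour from thiocholine reports AChE activity.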

For assay [7] the target is unchanged. The assay is described as follows: Acetylcholinesterase (AChE) small molecule antagonists: enzyme-based qHTS assay (AID 1347397; calls by dose curve; further: nearly all actives have a fitted effect of over 55% in size; further: potency means the concentration at half of the fitted maximal effect). The following applies: Potency: AChE enzyme activity inhibition. The essentials: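 Colorimetric DTNB readout of acetylthiocholine hydrolysis, 10 min at room temperature, after 30 min room-temperature exposure of 50 mU/mL recombinant human enzyme to compound; DMSO vehicle control.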

For assay [8] the target is unchanged. The experiment in a line: Acetylcholinesterase (AChE) small molecule antagonists: fluorescence cell-based qHTS assay (AID 1347398; calls by dose curve; further: nearly all actives have a fitted effect of over 50% in size; further: potency means the concentration at half of the fitted maximal effect). The conditions noted are these: Potency: AChE activity. In a few lines:
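Cellular AChE activity read as thiocholine from acetylthiocholine hydrolysis, detected by Thiolite Green fluorescence at 490/520 nm after 40 min at room temperature. Compounds were pre-incubated 30 min at 37 C on adherent SH-SY5Y cells.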

The target is the same in assay [9]. The assay is described as follows: Acetylcholinesterase (AChE) small molecule antagonists: enzyme-based qHTS assay with human liver microsomes (AID 1347399; calls by dose curve; further: nearly all actives have a fitted effect of over 60% in size). The following applies: Potency: qHTS inhibition. In a few lines: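 Recombinant human AChE (50 mU/mL in the enzyme mix) and human liver microsomes (0.25 mg/mL final) were preincubated with compound and NADPH (0.25 mg/mL final) for 30 min at 37 C. Acetylthiocholine/DTNB was then added; thiocholine was read colorimetrically after 10 min at room temperature.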

In assay [10] the target is Cytochrome P450 2D6 (Homo sapiens) (UniProt P10635). The assay is described as follows: Cytochrome P450 Family 2 Subfamily D Member 6 (CYP2D6) small molecule antagonists: luciferase reporter qHTS assay (AID 1671196). Further: nearly all actives have a fitted effect of over 50% in size. Further: potency means the concentration at half of the fitted maximal effect. The essentials: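 CYP2D6 activity was followed as luminescence from its luciferin product after a 1 h NADPH-driven reaction at room temperature. Enzyme-substrate mix and compound were pre-incubated for 10 min, and the signal was read 20 min after adding detection reagent.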

Assay [11] concerns the target Cytochrome P450 2C19 (Homo sapiens) (UniProt P33261). The assay is described as follows: Cytochrome P450 Family 2 Subfamily C Member 19 (CYP2C19) small molecule antagonists: luciferase reporter qHTS assay (AID 1671197). Further: nearly all actives have a fitted effect of over 65% in size. Further: potency means the concentration at half of the fitted maximal effect. In a few lines:
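Compounds were tested on CYP2C19 activity via proluciferin conversion to luciferin. The 37C, 1 h reaction followed NADPH addition; detection reagent stopped it.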

In assay [12] the target is Cytochrome P450 2C9 (Homo sapiens) (UniProt P11712). The assay is described as follows: Cytochrome P450 Family 2 Subfamily C Member 9 (CYP2C9) small molecule antagonists: luciferase reporter qHTS assay (AID 1671198). Further: nearly all actives have a fitted effect of over 50% in size. Further: potency means the concentration at half of the fitted maximal effect. The essentials:
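Enzyme-substrate mix preincubated with compound 10 min at room temperature; reaction started with NADPH regeneration solution, 1 h 37C. Luminescent luciferin product read after 20 min detection reagent.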
(In general: A reporter such as luciferase makes a cellular process visible.)

In assay [13] the target is Cytochrome P450 1A2 (Homo sapiens) (UniProt P05177). The assay is described as follows: Cytochrome P450 Family 1 Subfamily A Member 2 (CYP1A2) small molecule antagonists: luciferase reporter qHTS assay (AID 1671199). Further: nearly all actives have a fitted effect of over 50% in size. Further: potency means the concentration at half of the fitted maximal effect. In a few lines: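 Luminescence from luciferin formed by CYP1A2 from a proluciferin substrate, read 20 min after detection reagent. Compound was pre-incubated 10 min with enzyme-substrate, and reaction started with NADPH regeneration solution for 1 h at room temperature; furafylline control.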

Assay [14] addresses Voltage-gated inwardly rectifying potassium channel KCNH2 (Homo sapiens) (UniProt Q12809). The assay is described as follows: Human Ether-a-go-go-Related Gene (hERG) channel small molecule antagonists: fluorescence cell-based qHTS assay (AID 1671200). Further: nearly all actives have a fitted effect of over 50% in size. Further: potency means the concentration at half of the fitted maximal effect. In a few lines: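 First, 1000 cells per well are seeded and cultured overnight at 37 C. Next, FluxOR II dye is loaded for 1 h at room temperature, protected from light. After 10 more minutes, stimulus is added and fluorescence is read.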
For orientation: The hERG channel carries a current that helps repolarise heart muscle cells.

The target in assay [15] is Cytochrome P450 3A4 (Homo sapiens) (UniProt P08684). The assay is described as follows: Cytochrome P450 Family 3 Subfamily A Member 4 (CYP3A4) small molecule antagonists: luciferase reporter qHTS assay (AID 1671201). The essentials:
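Enzyme and proluciferin substrate are mixed with test chemicals for 10 min, then NADPH regeneration system drives turnover for 1 h at room temperature. A detection reagent halts the reaction; luminescence after 20 min gives relative activity.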

Where “and” joins values, the source holds several entries; their conditions need not be identical. Identical values can stand only once. Results filed as inconclusive are left out. Some compounds were tested as several samples or in several runs, with calls that do not always agree. Calls of active or inactive are those of the source. Unless noted, the call rests on the fitted dose curve; in most records, active means well fitted curve in the direction sought with a large enough effect in the repeat runs; inconclusive means weak or mixed curves; inactive means no such curve, though single readings can be large; an effect the other way counts as inactive or inconclusive.

Sequence of Cytochrome P450 1A2 (Homo sapiens) (P05177 whole entry, looked up): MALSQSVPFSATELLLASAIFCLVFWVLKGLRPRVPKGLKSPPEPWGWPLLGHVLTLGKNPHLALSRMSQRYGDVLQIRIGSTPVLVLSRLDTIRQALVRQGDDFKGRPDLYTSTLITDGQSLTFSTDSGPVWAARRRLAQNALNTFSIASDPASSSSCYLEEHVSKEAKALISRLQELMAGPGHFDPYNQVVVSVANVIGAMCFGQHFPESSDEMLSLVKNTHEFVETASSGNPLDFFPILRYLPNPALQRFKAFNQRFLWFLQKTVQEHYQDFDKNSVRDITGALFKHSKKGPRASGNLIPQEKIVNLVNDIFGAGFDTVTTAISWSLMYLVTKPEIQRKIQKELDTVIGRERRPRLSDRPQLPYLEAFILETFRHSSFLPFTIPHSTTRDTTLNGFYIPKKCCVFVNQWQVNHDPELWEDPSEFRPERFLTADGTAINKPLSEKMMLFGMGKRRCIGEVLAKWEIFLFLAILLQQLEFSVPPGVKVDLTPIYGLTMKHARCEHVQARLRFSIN
Sequence of Cytochrome P450 3A4 (Homo sapiens) (P08684 whole entry, looked up): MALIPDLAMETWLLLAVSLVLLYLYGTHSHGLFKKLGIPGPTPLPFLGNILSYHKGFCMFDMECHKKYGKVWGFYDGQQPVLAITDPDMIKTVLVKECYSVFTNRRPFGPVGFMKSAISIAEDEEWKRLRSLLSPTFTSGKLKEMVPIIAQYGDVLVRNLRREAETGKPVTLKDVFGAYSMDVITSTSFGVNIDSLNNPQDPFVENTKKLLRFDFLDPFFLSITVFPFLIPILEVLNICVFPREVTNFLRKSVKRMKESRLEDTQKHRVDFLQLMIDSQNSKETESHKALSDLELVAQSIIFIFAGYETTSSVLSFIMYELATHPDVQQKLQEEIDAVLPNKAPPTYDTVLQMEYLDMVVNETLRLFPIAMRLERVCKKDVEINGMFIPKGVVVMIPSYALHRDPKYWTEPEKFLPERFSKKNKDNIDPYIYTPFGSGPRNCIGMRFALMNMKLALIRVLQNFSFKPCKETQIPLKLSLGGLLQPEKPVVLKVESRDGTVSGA
Sequence of Cytochrome P450 2C19 (Homo sapiens) (P33261 whole entry, looked up): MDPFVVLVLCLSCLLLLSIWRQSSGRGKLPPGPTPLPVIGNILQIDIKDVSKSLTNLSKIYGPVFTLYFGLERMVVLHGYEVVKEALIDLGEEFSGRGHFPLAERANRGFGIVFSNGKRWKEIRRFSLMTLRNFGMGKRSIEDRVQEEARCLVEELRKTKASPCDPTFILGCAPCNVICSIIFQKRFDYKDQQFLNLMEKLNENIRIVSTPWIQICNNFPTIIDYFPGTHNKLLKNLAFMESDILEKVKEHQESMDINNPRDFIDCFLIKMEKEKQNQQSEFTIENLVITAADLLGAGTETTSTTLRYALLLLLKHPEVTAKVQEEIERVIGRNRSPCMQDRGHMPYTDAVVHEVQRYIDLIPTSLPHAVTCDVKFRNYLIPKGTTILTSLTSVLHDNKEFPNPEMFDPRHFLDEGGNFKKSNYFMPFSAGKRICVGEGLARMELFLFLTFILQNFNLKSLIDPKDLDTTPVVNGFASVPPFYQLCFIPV
Sequence of Voltage-gated inwardly rectifying potassium channel KCNH2 (Homo sapiens) (Q12809 whole entry, looked up): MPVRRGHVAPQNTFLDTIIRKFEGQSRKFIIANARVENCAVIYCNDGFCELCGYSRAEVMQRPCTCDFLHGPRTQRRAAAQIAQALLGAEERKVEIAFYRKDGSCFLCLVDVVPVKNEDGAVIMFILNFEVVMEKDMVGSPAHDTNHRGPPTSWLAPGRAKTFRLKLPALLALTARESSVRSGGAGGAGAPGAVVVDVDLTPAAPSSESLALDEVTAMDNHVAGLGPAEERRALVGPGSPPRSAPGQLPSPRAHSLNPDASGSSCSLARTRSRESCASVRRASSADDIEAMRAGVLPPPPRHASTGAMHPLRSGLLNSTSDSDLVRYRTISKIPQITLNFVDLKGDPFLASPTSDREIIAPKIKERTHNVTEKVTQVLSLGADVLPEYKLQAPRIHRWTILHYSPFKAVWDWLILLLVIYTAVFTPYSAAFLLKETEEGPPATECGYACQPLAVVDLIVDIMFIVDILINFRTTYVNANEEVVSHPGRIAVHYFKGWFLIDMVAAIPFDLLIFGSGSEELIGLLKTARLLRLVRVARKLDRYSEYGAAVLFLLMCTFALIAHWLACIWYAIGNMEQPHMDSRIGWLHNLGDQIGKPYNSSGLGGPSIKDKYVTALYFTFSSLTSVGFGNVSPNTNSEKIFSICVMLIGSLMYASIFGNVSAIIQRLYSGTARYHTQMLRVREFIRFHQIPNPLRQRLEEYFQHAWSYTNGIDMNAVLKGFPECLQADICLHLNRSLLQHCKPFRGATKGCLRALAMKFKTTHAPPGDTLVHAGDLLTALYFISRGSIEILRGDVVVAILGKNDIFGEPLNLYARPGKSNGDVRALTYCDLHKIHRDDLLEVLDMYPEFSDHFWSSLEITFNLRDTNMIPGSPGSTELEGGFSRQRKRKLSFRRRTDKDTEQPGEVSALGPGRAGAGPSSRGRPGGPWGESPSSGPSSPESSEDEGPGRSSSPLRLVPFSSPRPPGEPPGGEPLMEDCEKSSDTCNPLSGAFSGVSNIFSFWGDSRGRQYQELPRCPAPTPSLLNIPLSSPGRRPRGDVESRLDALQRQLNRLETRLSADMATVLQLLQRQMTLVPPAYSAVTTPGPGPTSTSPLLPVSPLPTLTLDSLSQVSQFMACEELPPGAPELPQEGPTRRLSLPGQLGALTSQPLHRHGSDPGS
Sequence of Nuclear receptor subfamily 1 group I member 2 (Homo sapiens) (O75469 whole entry, looked up): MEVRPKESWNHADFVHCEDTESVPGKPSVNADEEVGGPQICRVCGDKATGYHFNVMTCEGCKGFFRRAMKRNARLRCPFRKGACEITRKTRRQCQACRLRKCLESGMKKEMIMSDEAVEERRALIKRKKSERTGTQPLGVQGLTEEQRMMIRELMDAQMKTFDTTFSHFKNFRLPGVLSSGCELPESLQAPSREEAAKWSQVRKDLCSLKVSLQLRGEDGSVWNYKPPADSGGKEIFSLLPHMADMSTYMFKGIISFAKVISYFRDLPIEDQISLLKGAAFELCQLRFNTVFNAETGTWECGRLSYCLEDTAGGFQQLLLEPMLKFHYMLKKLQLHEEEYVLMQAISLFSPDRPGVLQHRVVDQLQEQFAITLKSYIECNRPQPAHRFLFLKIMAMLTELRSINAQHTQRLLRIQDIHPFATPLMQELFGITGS
Sequence of Acetylcholinesterase (Homo sapiens) (P22303 whole entry, looked up): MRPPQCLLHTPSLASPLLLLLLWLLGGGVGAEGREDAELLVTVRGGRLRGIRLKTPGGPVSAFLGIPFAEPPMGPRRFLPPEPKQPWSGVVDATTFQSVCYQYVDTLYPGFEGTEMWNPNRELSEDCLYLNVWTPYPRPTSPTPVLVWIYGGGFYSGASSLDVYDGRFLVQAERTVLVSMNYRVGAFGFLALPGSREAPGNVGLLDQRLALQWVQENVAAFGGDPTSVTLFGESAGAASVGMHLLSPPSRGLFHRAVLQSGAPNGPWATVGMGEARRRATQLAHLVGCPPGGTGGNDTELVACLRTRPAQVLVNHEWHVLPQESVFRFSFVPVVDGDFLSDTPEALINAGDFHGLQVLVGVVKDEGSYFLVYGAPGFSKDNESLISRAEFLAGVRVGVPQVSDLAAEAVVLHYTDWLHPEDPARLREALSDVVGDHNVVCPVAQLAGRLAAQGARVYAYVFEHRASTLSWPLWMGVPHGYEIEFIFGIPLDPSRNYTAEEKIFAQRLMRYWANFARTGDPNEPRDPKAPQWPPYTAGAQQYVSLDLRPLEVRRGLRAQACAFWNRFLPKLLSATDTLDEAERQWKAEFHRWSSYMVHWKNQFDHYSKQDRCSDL
Sequence of Cytochrome P450 2C9 (Homo sapiens) (P11712 whole entry, looked up): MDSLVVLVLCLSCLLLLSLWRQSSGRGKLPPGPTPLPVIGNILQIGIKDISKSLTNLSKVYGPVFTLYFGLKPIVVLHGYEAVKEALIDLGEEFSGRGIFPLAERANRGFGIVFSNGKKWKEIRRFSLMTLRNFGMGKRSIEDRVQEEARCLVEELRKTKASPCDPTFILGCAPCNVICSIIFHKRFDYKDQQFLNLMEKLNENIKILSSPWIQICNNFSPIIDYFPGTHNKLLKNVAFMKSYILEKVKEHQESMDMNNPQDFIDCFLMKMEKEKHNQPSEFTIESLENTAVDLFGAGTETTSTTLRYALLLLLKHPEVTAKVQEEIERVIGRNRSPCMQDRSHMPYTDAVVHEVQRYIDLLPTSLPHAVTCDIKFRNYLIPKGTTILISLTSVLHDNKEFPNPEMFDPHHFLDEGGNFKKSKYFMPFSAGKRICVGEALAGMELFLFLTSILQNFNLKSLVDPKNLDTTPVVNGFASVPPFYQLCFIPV
Sequence of Cytochrome P450 2D6 (Homo sapiens) (P10635 whole entry, looked up): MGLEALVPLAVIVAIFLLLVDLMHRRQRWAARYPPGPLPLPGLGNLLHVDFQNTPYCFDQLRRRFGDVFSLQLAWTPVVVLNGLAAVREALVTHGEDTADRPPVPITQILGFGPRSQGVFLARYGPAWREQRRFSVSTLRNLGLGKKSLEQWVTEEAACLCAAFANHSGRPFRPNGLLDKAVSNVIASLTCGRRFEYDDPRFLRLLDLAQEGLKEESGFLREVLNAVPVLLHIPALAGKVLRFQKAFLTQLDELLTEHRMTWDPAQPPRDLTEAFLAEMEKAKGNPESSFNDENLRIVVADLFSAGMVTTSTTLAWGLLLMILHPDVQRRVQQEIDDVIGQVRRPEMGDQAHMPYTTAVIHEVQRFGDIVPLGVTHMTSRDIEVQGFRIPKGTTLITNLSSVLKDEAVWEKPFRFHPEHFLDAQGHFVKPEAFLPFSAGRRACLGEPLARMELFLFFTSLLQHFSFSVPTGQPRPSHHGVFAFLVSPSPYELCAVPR

Regarding `CC(C)(OOC(C)(C)c1ccccc1)c1ccccc1`, the Potency result in [1], in [2], in [3], in assay [4], in [5] and in assay [6] was “inactive” each time. In addition, the Potency entry in assay [7], in [8], in assay [9], in [13], in [14] and in assay [15] was “inactive” each time. The Potency in assay [10] is 35.1 µM (active) and inactive; in assay [11], 35.1 µM (active) and 6.33 µM (active); in assay [12], 31.3 µM (active) and 31.7 µM (active).
As to `ClC1C(Cl)C(Cl)C(Cl)C(Cl)C1Cl` (configuration not stated), the Potency entry in assay [1], in assay [2], in [3] and in [4] was “inactive” in each case. Besides, the Potency entry was “inactive and 39.9 µM (active) and 71 µM (active)” in assay [10]; 32.4 µM (active) and 35.6 µM (active) and 31.7 µM (active) in [12]; 39.7 µM (active) and inactive and 43.6 µM (active) in [14].
On to `O=C(O)CC[N+](=O)[O-]`, for which the Potency entry in assay [1], in assay [2], in assay [3], in assay [4], in assay [5] and in [9] was “inactive” throughout. Further, the Potency entry in [10], in [11], in assay [13], in [14] and in assay [15] was “inactive” throughout. Besides, the Potency result was “inactive and 8.94 µM (active)” in [6]; “inactive and 28.3 µM (active)” in assay [7]; “inactive and 7.96 µM (active)” in assay [8].
For the molecule `Cc1ccc(OP(=O)(Oc2ccc(C)cc2)Oc2ccc(C)cc2)cc1`, the Potency in assay [1] is 967 nM (active) and inactive; in assay [2], 27.3 µM (active) and inactive; in [5] it was 5.44 µM (active) and 13.7 µM (active); in [11] it was 3.99 µM (active) and 5.03 µM (active); in assay [12], 7.09 µM (active) and 8.94 µM (active); in assay [13], 7.09 µM (active) and 7.1 µM (active). For the same molecule, the Potency entry in [3], in assay [4], in assay [6], in assay [7], in assay [8] and in [9] was “inactive” in each case. Further, the Potency entry in [10] is “inactive”.
For `O=P(O)(O)CCCl`, the Potency entry in assay [1], in [2], in assay [3], in assay [4], in assay [5] and in assay [7] was “inactive” each time. Besides, the Potency entry in assay [8], in [9], in assay [10], in assay [11], in [12] and in assay [13] was “inactive” each time. Besides, the Potency result in assay [14] and in assay [15] was “inactive” throughout.
In the case of `Oc1cc(Cl)ccc1Cl`, the Potency entry in assay [1], in [2], in [3], in assay [4], in assay [5] and in [6] was “inactive” in each case. Besides, the Potency entry in assay [7], in assay [8], in assay [9], in [10], in assay [11] and in assay [12] was “inactive” throughout. Moreover, the Potency result in [14] and in [15] was “inactive” throughout. Further, in assay [13], the Potency was 36.6 µM (active) and 31.7 µM (active).
For the molecule `COP(=O)(OC)OC`, the Potency entry in [1], in [3], in assay [4], in assay [6], in assay [7] and in assay [8] was “inactive” each time. Also, the Potency result in [9], in [10] and in assay [14] was “inactive” in each case. Also, the Potency is 30.9 µM (active) and inactive in assay [2]; 61.6 µM (active) and inactive in [5]; 9.01 µM (active) and inactive in assay [11]; 32 µM (active) and inactive in assay [12]; 35.9 µM (active) and inactive in [13].
